Only some compounds are listed: those with a hit (about 3.3% of all), similar ones and a draw of the others.
H9c2 protect: modulators protecting cardiomyocytes from myocardial damage; 360,000 compounds, 0.63% hits; protection from H2O2 cell death, % at 20 µM; H9c2 cardiomyocytes, H2O2 injury protection, ATPLite, 2 h;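 active means compounds giving at least 50% protection of heart cells from peroxide-induced death in the single-dose screen, raw or plate-pattern-corrected value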;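 further: 0% = DMSO wells with peroxide and 100% = DMSO wells without peroxide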
Efflux pump mplx: blocks antifungal efflux pumps in multiplex yeast assay. S. cerevisiae Candida pump triplex, Nile Red efflux. inhibition, % at 10 µM. 330,000 compounds, 0.44% hits. AID 485275;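 active means plate passing quality check with inhibition over a set limit, or well fluorescence over plate mean plus 4 SD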;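 further: Nile Red retained in pooled yeast measured as flow cytometry median fluorescence; 0% = buffer negative control and 100% = Enniatin B positive control; higher means more Nile Red kept so more efflux inhibition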
Calb FLC: affects C. albicans growth with fluconazole | 300,000 compounds, 0.57% hits | growth inhibition, % (concentration not given with the values) | C. albicans CaCi-2 (fluconazole-resistant clinical isolate) + fluconazole, Alamar Blue growth, 48 h | AID 1979;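 active means growth inhibition above about 58% in most replicates, limit read from the data, passing the limit was not always enough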;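 further: all wells also contain fluconazole at 8 µg/ml as a sub-toxic cotreatment; 0% = median of DMSO wells and 100% = median of geldanamycin control wells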
KCC2 mod: KCC2 (human) Cl- transport modulation. Q9H2X9. KCC2 cells, thallium flux FluoZin-2 fluorescence. B-score of Tl+ flux slope (higher = more flux/activation; lower = inhibition) at 10 µM. 190,000 compounds, 2.2% hits. AID 1456;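 active means thallium flux slope and its plate-corrected score both differing from the plate sample mean at a set confidence after two filtering rounds, in either direction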;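 further: slope of fluorescence scaled to starting intensity during 10 to 20 s after thallium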
PHOSPHO1 block: inhibitors of human PHOSPHO1 phosphatase | Q8TCT1 | recombinant PHOSPHO1, absorbance phosphatase assay | inhibition, % at 13.3 µM | 290,000 compounds, 1.1% hits; in the data active means inhibition above about 60%
Starred values were filed as active, the others as inactive; nt = not tested or not shown.

SMILES	H9c2 protect	Efflux pump mplx	Calb FLC	KCC2 mod	PHOSPHO1 block
COc1cccc(C(O)c2cnc(C(C)C)n2C)c1 (centres undefined)	-2	0	-1	0.47	4
C=CCn1c(SCC(=O)Nc2sccc2C(N)=O)nc2ccc(Cl)cc2c1=O	-25	0	3	11*	24
C/C(=N/Nc1ccc(F)cc1)c1ccc(Cl)s1	-5	0	-12	-0.8	-35
CN(C)C(=O)CSc1ncccc1-c1nc2ccccc2[nH]1	1	0	0	nt	24
C/C(=N\NC(=O)COc1ccccc1-c1ccccc1)c1ccc(O)cc1O	54*	0	-5	-0.13	35
Oc1ccc(/C=N/N=C/c2ccc(O)c(O)c2)cc1O	52*	0	-3	nt	nt
CN(C)c1cccc(NC2=CC(=[N+]3CCOCC3)CC(C)(C)C2)c1	-5	0	-6	-2.9	91*
CCOc1ccc(N=Nc2c(=O)[nH]n3c(=O)c4c([nH]c23)CCCC4)cc1	12	1	-4	nt	-10
COc1ccc(-c2nc(CS(=O)CC(=O)NCc3cccnc3)c(C)o2)cc1 (centres undefined)	3	0	2	1.4	9
Cc1ccc(NC(=O)Cc2nnc(SCC(=O)c3ccc(Br)cc3)n2C)cc1Cl	nt	0	-10	0.6	78*
C=CCn1c(C(C)NC(=O)c2ccccc2)n[nH]c1=S (centres undefined)	-2	0	1	nt	80*
CCOC(=O)c1c2ccc(OCC(=O)NN)cc2n2ccccc12	11	0	36	-3.7	32
CCC(CC)C1C(C#N)=C(N)SC(N)=C1C#N	-4	0	-2	-3.2	-6
CS/C(=N\S(=O)(=O)c1ccccc1)c1ccccc1	56*	0	14	0.16	-5
CCCCC(=O)Nc1ccc(NC(=S)NC(=O)CC)cc1OC	3	0	2	0.1	3
Cc1ccccc1-n1c(SCC(=O)N2CCN(c3ccccc3)CC2)nnc1-c1ccncc1	3	1	20	0.18	66*
Cc1cc(CNC(=O)C2CCC(=O)N(Cc3cccc(C(F)(F)F)c3)C2)no1 (centres undefined)	-2	0	-2	nt	18
CCOC(=O)[C@H]1[C@H]2COc3ccccc3[C@@H]2N2C(=O)c3ccc(C)cc3NC(=O)[C@@]12C	2	nt	nt	nt	nt
Cc1ccc(C)c(NC(=S)NNC(=O)c2csc3c2CCCC3)c1	-7	0	-1	79*	28
CC1Nc2ncnc(N3CCN(c4ccccc4)CC3)c2N(Cc2ccc(Br)cc2)C1=O (centres undefined)	62*	0	3	nt	nt
CSc1nnc(SCC(=O)Nc2ccc3[nH]c(=O)[nH]c3c2)s1	10	0	nt	nt	nt
O=C(CC(c1ccccc1)c1ccco1)N1CCCCC1 (centres undefined)	-1	0	-6	0.6	60*
CCc1nnc(NC(=O)CSc2nnc(CNc3cccc(C)c3)n2-c2ccccc2)s1	6	0	116*	nt	47
CCCCNC(=S)NC(=O)c1ccc(Cl)cc1Cl	-14	0	16	5.3*	31
CCN(CC)C(=S)NC(=O)c1ccc(Cl)cc1Cl	1	0	18	12*	24
SMILES	H9c2 protect	Efflux pump mplx	Calb FLC	KCC2 mod	PHOSPHO1 block
COc1ccc(S(=O)(=O)N2CCSCC2)cc1C(N)=O	-4	0	3	nt	nt
COc1ccc(/C=C2\SC(=S)N(NC(=O)c3csc4c3CCCC4)C2=O)cc1	-2	0	1	0.5	72*
CN(C)c1ccc(CN(C(=O)c2cc3ccccc3oc2=O)C2CCS(=O)(=O)C2)cc1 (centres undefined)	-1	0	-2	nt	45
C=CCN(CC=C)S(=O)(=O)c1ccc(NC(=S)NC(=O)c2ccco2)cc1	-19	0	30	8.1*	-43
CN1C(=S)SC(N(O)C(=O)Nc2cccc3ccccc23)C1(C)C (centres undefined)	-24	0	-3	1.2	63*
C(=C\c1nccc2c1[nH]c1ccccc12)/c1ccccc1	3	0	40	0.066	5
COc1ccc(NC(=O)N(CCCN(C)C)Cc2cc3cc(OC)ccc3[nH]c2=O)cc1	51*	0	7	-0.32	-5
C#CCOCCOCCOCCNc1nc(N2CCN(C(=O)CCCCCCCCCCNC(=O)[C@H](CCCN=C(N)N)n3cc(C[C@@H](C)CC)nn3)CC2)nc(N2CCN(C(=O)CCCCCCCCCCNC(=O)[C@@H]([C@H](C)CC)n3cc(CCCCCN)nn3)CC2)n1	nt	4.8*	nt	nt	nt
C/C(=N\N1CCN(C2c3ccccc3-c3ccccc32)CC1)c1cccnc1	-3	0	4	-0.011	27
Cc1cc(C)c(C)c(S(=O)(=O)N2CCC(C(=O)N3CC(C)CC(C)C3)CC2)c1C (centres undefined)	-7	0	0	nt	nt

Compound activity (PubChem BioAssay)
